# HTT-AS promoter – Primary qHTS for Identification of Small Molecule Activators of Huntingtin-Antisense Promoter Activity; HEK293 HTT-AS promoter firefly luciferase reporter, 24 h; response scale: percent change from vehicle, -100% = no light; Potency, µM (series often up to 57.5 µM), without a hit: top-dose activity change, positive = activation, most hits filed as activators; 48,000 compounds, 0.24% hits; further: nearly all actives have a fitted effect of over 55% in size
#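 Firefly luciferase readout (Dual-Glo, 10 min RT) after 24 h, 37 °C compound exposure (final up to 57.5 uM) of HEK293 reporter cells cultured 24 h beforehand; PTC124 at 50 uM final as control inhibitor; activity scaled vehicle 0%, zero RLU -100%.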
# HTT promoter inh – Primary qHTS for Identification of Small Molecule Inhibitors of Huntingtin Promoter Activity; 48,000 compounds, 0.93% hits; HEK293 HTT promoter firefly luciferase reporter, 24 h; Potency, µM (highest dose often 57.5 µM), without a hit: at the highest dose activity change, negative = inhibition, actives largely listed as inhibitors; AID 1508623, 2021; further: nearly all actives have a fitted effect of over 50% in size
#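 HEK293 Fluc reporter, 2,500 cells/well, 24 h pre-culture; cpds up to 57.5 uM final, 24 h 37 degrees C; Dual-Glo, 10 min RT; normalized vehicle = 0%, zero RLU = -100%.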
# FH mod – Identification of activators of human fumarate hydratase by quantitative high-throughput screening | Fumarate hydratase, mitochondrial (Homo sapiens), P07954 | FH coupled MDH/diaphorase resazurin fluorescence, 15 min | Potency, µM (series often up to 79.9 µM), for the others: at the highest dose activity change, negative = inhibition, hits mostly inhibitors | 54,000 compounds, 0.22% hits | AID 1347055, 2019; further: on the % scale 0 is the no-effect control and ±100 the full control effect; the screen sought activators but most active calls are inhibition curves; nearly all actives have a fitted effect of over 45% in size
# Target sequence (P07954 whole entry, looked up): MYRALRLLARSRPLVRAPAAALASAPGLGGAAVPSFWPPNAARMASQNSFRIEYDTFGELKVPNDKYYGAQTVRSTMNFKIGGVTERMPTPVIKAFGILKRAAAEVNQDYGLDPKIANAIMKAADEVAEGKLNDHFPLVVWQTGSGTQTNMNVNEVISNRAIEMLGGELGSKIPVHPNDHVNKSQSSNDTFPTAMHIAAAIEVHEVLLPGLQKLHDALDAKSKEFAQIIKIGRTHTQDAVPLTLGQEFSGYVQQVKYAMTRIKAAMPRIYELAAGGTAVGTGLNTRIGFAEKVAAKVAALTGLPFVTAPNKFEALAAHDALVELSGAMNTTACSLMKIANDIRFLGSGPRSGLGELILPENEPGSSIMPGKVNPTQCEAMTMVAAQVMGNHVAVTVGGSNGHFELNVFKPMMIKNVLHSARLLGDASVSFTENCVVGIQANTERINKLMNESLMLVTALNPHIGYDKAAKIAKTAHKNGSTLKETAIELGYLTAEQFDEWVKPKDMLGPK
# NTMT1 inh – Primary qHTS for Inhibitors of N-terminal methyltransferase 1 (NTMT1): MTaseGlo Assay | AID 1645870, 2021 | N-terminal Xaa-Pro-Lys N-methyltransferase 1 (Homo sapiens), Q9BV86 | 59,000 compounds, 2.5% hits | Potency, µM (series often up to 114 µM), for the others: at the top dose activity change, negative = inhibition, most hits filed as inhibitors | NTMT1 MTase-Glo SAH luminescence, purified enzyme;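 further: plate controls were DMSO vehicle for no effect and no enzyme for full effect; nearly all actives have a fitted effect of over 65% in size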
# Numbers without * were called inactive; ? = inconclusive; nt = no result given; ! = not confirmed by another sample; [ ] = dose if it differs, or a comment. Sampled rows, rich in hits. Any-hit rate of the full collection: about 2.6%. The call rests on the fitted dose curve; in most records, active means well fitted curve in the direction sought with a large enough effect; inconclusive means small, poorly fitted or top-dose-only effect, or another doubt; inactive means no such curve, though single readings can be large; an effect the other way counts as inactive or inconclusive. Potency means the concentration at half of the fitted maximal effect.
SMILES,HTT-AS promoter,HTT promoter inh,FH mod,NTMT1 inh
Cc1ccc(CNS(=O)(=O)c2cc3c(cc2Cl)NC(=O)CO3)o1,-4%,3%,-20%,89µM*
O=C1NS(=O)(=O)c2cscc21,nt,nt,nt,18%
COC(=O)C1=C(c2ccccc2)c2ccccc2S(=O)(=O)N1CC(=O)Nc1cccc(C(C)=O)c1,-36%,-36%,?,79µM*
O=C(Cn1c(=O)n(Cc2ccc(F)cc2)c(=O)c2sc3ccccc3c21)NCc1ccccc1Cl,-1%,-8%,-12%,89µM*
Fc1ccc(-c2ccc(CNc3nc(-c4ccccc4C(F)(F)F)nc4ccccc34)cc2)cc1C(F)(F)F,nt,nt,nt,3%
COCC(c1ccc(C(F)(F)F)cc1)N1CCN(C2(C)CCN(C(=O)c3c(C)ncnc3C)CC2)CC1C (configuration not stated),nt,nt,1%,4%[57.5 µM]
CC(=O)NC1C(OC(C)(C)C2CCC3(C)C=C(C4CCC5C4(C)CC(O)C4OC(C(C)(C)O)CCC45C)CCC3O2)OC(CO)C(O)C1O (configuration not stated),nt,nt,2%[20.6 µM],-1%[12.6 µM]
COc1cc(C(=O)NC2CCN(C)CC2)ccc1Nc1ncc2c(n1)N(C1CCCC1)CCC(=O)N2C(C)C,-24%,-14%,23%[53.3 µM],22µM*
COc1cc2nc(C3CC3)nc(N3CCN(c4ccccc4OC)CC3)c2cc1OC,nt,nt,-7%,?
C=C1C(=O)O[C@@H]2C=C(COC(C)=O)CC/C=C(\CO)CC[C@@H]12,nt,nt,-8%[53.3 µM],7%[29.8 µM]
CCOc1ccccc1Nc1sc(C(=O)c2ccccc2)c(N)c1C(=O)Nc1ccc(F)cc1,-8%,?,4%,4%
CC(=O)c1ccc(N2CCN(S(=O)(=O)c3ccc4c(c3)OCC(=O)N4)CC2)cc1,nt,nt,nt,7%[57.5 µM]
CCOc1cc(C(Nc2cc(C)ccn2)c2ccc3cccnc3c2O)ccc1OC (configuration not stated),-39%,35µM*,20%,4%
COC(=O)CC(O)CC(O)/C=C/c1c(C)ccc2c1C(O)CC(C)C2 (configuration not stated),nt,nt,6%[53.3 µM],-3%[29.8 µM]
COc1cccc2sc(N3CCN(C(=O)CCS(=O)(=O)c4ccc(F)cc4)CC3)nc12,-38%,22µM*,2%,6%
NCCCC[C@H](NC(=O)[C@@H](NC(=O)[C@H](Cc1c[nH]c2ccccc12)NC(=O)[C@H](CCCCN)NC(=O)[C@H](CCCCN)NC(=O)[C@H](Cc1c[nH]c2ccccc12)NC(=O)[C@H](Cc1c[nH]c2ccccc12)NC(=O)[C@H](CCCCN)NC(=O)[C@@H](N)CCCCN)C(c1ccccc1)c1ccccc1)C(N)=O,nt,nt,nt,22µM*
CC(=O)c1ccc(N2CCN(C(=O)CCC(=O)Nc3ccc4nc(N5CCCCC5)cc(C)c4c3)CC2)cc1,7%,?,-7%,?
Fc1cc(Nc2nc(-c3ccncc3)nc3ccccc23)ccc1-c1ccncc1,nt,nt,nt,-1%
NC1[C@H]2CN(c3nc4c(cc3F)c(=O)c(C(=O)O)cn4-c3ccc(F)cc3F)C[C@@H]12 (some centres not stated),32µM*,69%,-5%[53.3 µM],?
CC(=O)N1CCN(c2ccc(OC[C@H]3CO[C@](Cn4ccnc4)(c4ccc(Cl)cc4Cl)O3)cc2)CC1,-31%,-26%,16%[53.3 µM],22µM*!
Cc1cc(NC(=O)CN(C)S(=O)(=O)c2ccc3c(c2)CCCC(=O)N3)ccc1Br,-50%,25µM*,-14%,17%
C=CC1C(OC2OC(CO)C(O)C(O)C2O)OC=C2C(=O)N3C(C(=O)O)Cc4c([nH]c5ccccc45)C3CC21 (configuration not stated),nt,nt,11%[53.3 µM],5%[29.8 µM]
Cc1ccc(S(=O)(=O)N2CCC(c3ccncc3)CC2)c(C)c1,-84%,16µM*,-2%,?
Cc1ccc(C2CC(=O)Nc3cc4c(cc32)OCCO4)cc1Br (configuration not stated),-41%,25µM*,?,0%
COc1ccc(C(=O)CN2CCN(S(=O)(=O)c3ccc(C(C)C)cc3)CC2)cc1,-25%,?,-5%,56µM*
SMILES,HTT-AS promoter,HTT promoter inh,FH mod,NTMT1 inh
Cc1ccc2c(c1)N(C(=O)c1ccc(F)cc1)C(C)(C)CC2(C)c1ccccc1 (configuration not stated),-29%,28µM*,?,-5%
COC(=O)N[C@@H](C)CNc1nccc(-c2cn(C(C)C)nc2-c2cc(Cl)cc(NS(C)(=O)=O)c2F)n1,nt,nt,-4%,9%
C=C[C@H]1[C@H](O[C@@H]2O[C@H](CO)[C@@H](O)[C@H](O)[C@H]2O)OC=C(C(=O)OC)[C@H]1C/C=C(/C=O)[C@@H]1C(C(=O)OC)=CO[C@@H](O[C@@H]2O[C@H](CO)[C@@H](O)[C@H](O)[C@H]2O)[C@@H]1C=C,nt,nt,3%[20.6 µM],10%[12.6 µM]
CCc1ccccc1NS(=O)(=O)c1ccc(OC)c2ncccc12,-34%,-19%,-20%,89µM*
N#C/C(=C\c1ccc(-c2ccc(Cl)c(C(=O)O)c2)o1)c1nc2ccccc2[nH]1,5%,8%,40µM*,?
Fc1cc(Nc2nc(-c3ccncc3)nc3ccccc23)ccc1N1CCNCC1,nt,nt,nt,10µM*
O=c1[nH]c2ccc(NCc3ccc(-c4ccccc4F)o3)cc2[nH]1,-60%,28µM*,-26%,9%
COc1ccc2c(c1)CCc1c(C(=O)Nc3c(C)nn(Cc4ccc(C)cc4)c3C)noc1-2,-47%,22µM*,?,-21%
CN[C@@H]1C[C@H]2O[C@@](C)([C@@H]1OC)n1c3ccccc3c3c4c(c5c6ccccc6n2c5c31)C(=O)N[C@H]4O,nt,nt,-5%[13.5 µM],-9%[29.8 µM]
Cc1ccc(S(=O)(=O)CCC(=O)N2CCN(c3nc4c(C)c(Cl)ccc4s3)CC2)cc1,-15%,-25%,-7%,9%
CC(=O)N1CCN(c2ccc(NCc3ccccc3)cc2)CC1,nt,nt,nt,-15%
Cc1cc(C)nc(NCc2ccc(O)c3ncccc23)c1,nt,nt,nt,-4%
COc1cccc(CNc2ccc(S(=O)(=O)Nc3cccc4ccccc34)cc2)c1O,nt,nt,nt,4%
O=C(Nc1ccc(Cl)cc1)c1cc(S(=O)(=O)N2CCCc3ccccc32)ccc1F,-46%,25µM*,-23%,-7%
CC(C)NC(=O)C1CCN(C(=O)c2cc3sccc3n2Cc2ccc(Cl)cc2)CC1,-60%,8.9µM*,-1%,11%
CC(C)=CCC/C(C)=C/CC/C(C)=C/CSc1ccccc1C(=O)O,nt,nt,?,50µM*
CC(C)CCn1c(CN2CCN(C(=O)C(C)C)CC2)nc2c1c(=O)n(C)c(=O)n2C,nt,nt,nt,9%
CN(C)c1ccc(C(=C2C=CC(=[N+](C)C)C=C2)c2ccccc2)cc1,-96%,?,?,22µM*
O=C(Nc1ccc(S(=O)(=O)Nc2nccs2)cc1)c1ccnc(-c2ccccc2)c1,nt,nt,nt,-2%
NS(=O)(=O)c1cccc2c1c([N+](=O)[O-])cc1nc(O)c(O)nc12,nt,nt,18µM*,nt
Cc1ccc(C)c(NC(=O)n2ncc3cc(Cl)ccc32)c1,?,20%,-13%,-11%
O=C1Nc2ccccc2/C1=C/c1cc(Cl)c(O)c(Cl)c1,nt,nt,nt,35µM*!
Cc1ccc(C)n1-c1cccc(C(=O)O)c1,nt,nt,nt,2.2µM*
